# Measured values taken from PMC7862700, “An all-to-all approach to the identification of sequence-specific readers for epigenetic DNA modifications on cytosine”.
# Legend:
# Experiment in all cases: DAPPL (digital affinity profiling via proximity ligation, sequencing); 10 mM Tris-HCl pH 7.5, 50 mM NaCl, 1 mM DTT, 4% glycerol, room temperature, 30 min; GST-TFs on glutathione beads, 16-mer random dsDNA library, 0.1% formaldehyde crosslink after washing; high values mean tight binding
# [1] = molecular target: T1, FLI1 (Homo sapiens, UniProt Q01543 1-452); settings: protein: recombinant; tags: N-terminal GST; dsDNA, one strand shown
# T1 sequence: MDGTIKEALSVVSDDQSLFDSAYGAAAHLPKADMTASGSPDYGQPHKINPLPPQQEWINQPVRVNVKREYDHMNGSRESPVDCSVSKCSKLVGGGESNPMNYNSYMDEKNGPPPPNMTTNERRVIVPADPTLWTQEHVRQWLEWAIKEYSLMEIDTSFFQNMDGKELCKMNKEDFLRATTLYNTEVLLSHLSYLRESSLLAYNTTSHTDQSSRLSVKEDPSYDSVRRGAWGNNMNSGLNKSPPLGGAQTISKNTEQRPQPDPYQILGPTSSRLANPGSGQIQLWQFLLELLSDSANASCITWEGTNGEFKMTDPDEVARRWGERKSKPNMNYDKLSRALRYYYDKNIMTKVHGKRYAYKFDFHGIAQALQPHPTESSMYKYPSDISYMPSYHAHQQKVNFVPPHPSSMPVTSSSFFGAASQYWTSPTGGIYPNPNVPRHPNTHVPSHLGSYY
# In short: (§1)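 Human transcription factors fused to GST were expressed in yeast, captured on glutathione beads, given DNA barcodes and pooled with a GST-only negative control. Pools were incubated with 200 nmole of a 16-mer random double-stranded DNA library in Tris/NaCl/DTT/glycerol buffer at room temperature for 30 min. They were then washed, crosslinked with 0.1% formaldehyde, proximity-ligated (BsaI/T4 ligase, 1 h, 37 °C), PCR-amplified and sequenced on an Illumina NextSeq500. Binding signal is each 6-mer's read frequency for a factor divided by its frequency for the GST control.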
# [2] = molecular target: T2, ELK1 (Homo sapiens, UniProt P19419 1-428); settings: protein: recombinant; tags: N-terminal GST; dsDNA, one strand shown
# T2 sequence: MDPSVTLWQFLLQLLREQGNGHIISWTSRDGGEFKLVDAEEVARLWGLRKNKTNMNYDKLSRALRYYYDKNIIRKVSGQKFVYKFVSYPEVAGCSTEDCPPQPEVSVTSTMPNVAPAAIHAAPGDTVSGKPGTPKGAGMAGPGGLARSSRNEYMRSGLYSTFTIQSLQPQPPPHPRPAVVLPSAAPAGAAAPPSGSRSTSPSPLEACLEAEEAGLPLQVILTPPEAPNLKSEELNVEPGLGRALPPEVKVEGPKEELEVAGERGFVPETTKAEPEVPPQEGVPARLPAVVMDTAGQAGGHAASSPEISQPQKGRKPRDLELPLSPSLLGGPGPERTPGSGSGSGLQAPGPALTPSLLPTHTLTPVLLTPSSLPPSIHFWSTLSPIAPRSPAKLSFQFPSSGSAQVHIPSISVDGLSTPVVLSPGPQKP
# In short: as §1
# [3] = molecular target: T3, GABPA (Homo sapiens, UniProt Q06546 1-454); settings: protein: recombinant; tags: N-terminal GST; dsDNA, one strand shown
# T3 sequence: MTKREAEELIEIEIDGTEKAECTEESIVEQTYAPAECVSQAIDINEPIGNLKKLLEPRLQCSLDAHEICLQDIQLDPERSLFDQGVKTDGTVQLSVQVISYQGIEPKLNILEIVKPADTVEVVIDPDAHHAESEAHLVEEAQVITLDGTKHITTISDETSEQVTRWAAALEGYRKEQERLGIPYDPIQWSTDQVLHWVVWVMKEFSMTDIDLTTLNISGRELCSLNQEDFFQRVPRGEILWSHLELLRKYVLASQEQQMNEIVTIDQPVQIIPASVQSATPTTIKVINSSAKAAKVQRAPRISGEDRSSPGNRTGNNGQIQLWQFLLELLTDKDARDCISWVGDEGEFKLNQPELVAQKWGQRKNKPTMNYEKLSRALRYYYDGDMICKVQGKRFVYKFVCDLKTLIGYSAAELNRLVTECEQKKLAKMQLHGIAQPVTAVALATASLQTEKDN
# In short: as §1
# [4] = molecular target: T4, ERG (Homo sapiens, UniProt P11308 1-479); settings: protein: recombinant; tags: N-terminal GST; dsDNA, one strand shown
# T4 sequence: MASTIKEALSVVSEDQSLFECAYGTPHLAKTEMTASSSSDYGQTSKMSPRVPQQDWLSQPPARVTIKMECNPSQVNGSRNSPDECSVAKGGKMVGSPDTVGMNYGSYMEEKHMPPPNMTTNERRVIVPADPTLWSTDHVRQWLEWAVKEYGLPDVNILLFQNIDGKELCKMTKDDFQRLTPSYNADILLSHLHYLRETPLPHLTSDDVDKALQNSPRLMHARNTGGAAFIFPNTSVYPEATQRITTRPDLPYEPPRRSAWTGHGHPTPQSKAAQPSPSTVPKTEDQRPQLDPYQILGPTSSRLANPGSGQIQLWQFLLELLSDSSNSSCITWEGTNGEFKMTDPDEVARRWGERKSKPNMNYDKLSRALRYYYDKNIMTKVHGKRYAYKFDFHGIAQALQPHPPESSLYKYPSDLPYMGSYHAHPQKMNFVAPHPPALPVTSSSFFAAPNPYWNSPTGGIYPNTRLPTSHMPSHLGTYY
# In short: as §1
# [5] = molecular target: ELF1 (Homo sapiens, UniProt P32519 1-619); settings: protein: recombinant; tags: N-terminal GST; dsDNA, one strand shown
# In short: as §1
# [6] = molecular target: T5, EHF (Homo sapiens, UniProt Q9NZC4 1-300); settings: protein: recombinant; tags: N-terminal GST; dsDNA, one strand shown
# T5 sequence: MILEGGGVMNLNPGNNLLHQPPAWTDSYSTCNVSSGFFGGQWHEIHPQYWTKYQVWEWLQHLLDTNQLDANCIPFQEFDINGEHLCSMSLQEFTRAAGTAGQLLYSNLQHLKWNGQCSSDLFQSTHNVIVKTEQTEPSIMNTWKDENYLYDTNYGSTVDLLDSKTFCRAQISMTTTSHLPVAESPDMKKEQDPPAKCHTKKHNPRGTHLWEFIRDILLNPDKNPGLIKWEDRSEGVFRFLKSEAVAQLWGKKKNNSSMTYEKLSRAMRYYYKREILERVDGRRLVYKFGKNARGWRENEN
# In short: as §1
# [7] = molecular target: SPI1 (Homo sapiens, UniProt P17947 1-270); settings: protein: recombinant; tags: N-terminal GST; dsDNA, one strand shown
# In short: as §1
# [8] = molecular target: SPIB (Homo sapiens, UniProt Q01892 1-262); settings: protein: recombinant; tags: N-terminal GST; dsDNA, one strand shown
# In short: as §1
# [9] = molecular target: T6, ELK3 (Homo sapiens, UniProt P41970 1-407); settings: protein: recombinant; tags: N-terminal GST; dsDNA, one strand shown
# T6 sequence: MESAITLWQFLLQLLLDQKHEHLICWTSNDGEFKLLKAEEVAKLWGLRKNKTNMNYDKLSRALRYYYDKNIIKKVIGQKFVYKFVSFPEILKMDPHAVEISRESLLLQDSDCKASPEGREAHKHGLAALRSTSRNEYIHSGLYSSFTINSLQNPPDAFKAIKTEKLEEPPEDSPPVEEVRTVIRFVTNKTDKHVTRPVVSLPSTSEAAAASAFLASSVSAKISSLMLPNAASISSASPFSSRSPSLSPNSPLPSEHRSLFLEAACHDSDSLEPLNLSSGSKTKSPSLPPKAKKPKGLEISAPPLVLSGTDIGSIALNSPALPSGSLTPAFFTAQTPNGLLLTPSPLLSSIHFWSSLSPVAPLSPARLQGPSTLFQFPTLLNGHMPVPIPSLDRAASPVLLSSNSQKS
# In short: as §1
# [10] = molecular target: T7, FEV (Homo sapiens, UniProt Q99581 1-238); settings: protein: recombinant; tags: N-terminal GST; dsDNA, one strand shown
# T7 sequence: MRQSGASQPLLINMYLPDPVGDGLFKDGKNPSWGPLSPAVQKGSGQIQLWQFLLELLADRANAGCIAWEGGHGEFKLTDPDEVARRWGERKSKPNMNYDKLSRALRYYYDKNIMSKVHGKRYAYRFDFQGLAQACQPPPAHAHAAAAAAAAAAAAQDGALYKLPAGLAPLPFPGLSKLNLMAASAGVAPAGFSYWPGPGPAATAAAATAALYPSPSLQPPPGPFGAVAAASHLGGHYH
# In short: as §1
# [11] = molecular target: ETV5 (Homo sapiens, UniProt P41161 1-510); settings: protein: recombinant; tags: N-terminal GST; dsDNA, one strand shown
# In short: as §1
# [12] = molecular target: HSF1 (Homo sapiens, UniProt Q00613 1-529); settings: protein: recombinant; tags: N-terminal GST; chain copies: 3; dsDNA, one strand shown
# In short: as §1
# [13] = molecular target: T8, SPIC (Homo sapiens, UniProt Q8N5J4 1-248); settings: protein: recombinant; tags: N-terminal GST; dsDNA, one strand shown
# T8 sequence: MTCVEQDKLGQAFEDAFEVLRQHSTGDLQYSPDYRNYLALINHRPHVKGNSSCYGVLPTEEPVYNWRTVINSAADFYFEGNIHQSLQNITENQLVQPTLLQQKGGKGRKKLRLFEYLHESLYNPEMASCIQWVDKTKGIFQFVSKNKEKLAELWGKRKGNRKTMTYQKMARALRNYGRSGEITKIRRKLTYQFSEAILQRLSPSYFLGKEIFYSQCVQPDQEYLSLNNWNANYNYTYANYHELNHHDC
# In short: as §1
# [14] = molecular target: ELF4 (Homo sapiens, UniProt Q99607 1-663); settings: protein: recombinant; tags: N-terminal GST; dsDNA, one strand shown
# In short: as §1
# [15] = molecular target: T9, ELK4 (Homo sapiens, UniProt P28324-2 1-405); settings: protein: recombinant; tags: N-terminal GST; dsDNA, one strand shown
# T9 sequence: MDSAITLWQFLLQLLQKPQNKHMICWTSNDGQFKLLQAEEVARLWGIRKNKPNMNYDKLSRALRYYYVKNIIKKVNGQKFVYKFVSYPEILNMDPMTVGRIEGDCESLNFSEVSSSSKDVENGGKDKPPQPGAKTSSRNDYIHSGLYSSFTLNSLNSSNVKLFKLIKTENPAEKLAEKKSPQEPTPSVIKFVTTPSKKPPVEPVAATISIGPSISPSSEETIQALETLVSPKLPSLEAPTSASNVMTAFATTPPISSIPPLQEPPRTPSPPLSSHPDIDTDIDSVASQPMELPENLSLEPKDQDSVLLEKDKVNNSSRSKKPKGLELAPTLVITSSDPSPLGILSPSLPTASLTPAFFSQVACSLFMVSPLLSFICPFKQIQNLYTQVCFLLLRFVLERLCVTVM
# In short: as §1
# [16] = molecular target: T10, ETV2 (Homo sapiens, UniProt O00321 1-342); settings: protein: recombinant; tags: N-terminal GST; dsDNA, one strand shown
# T10 sequence: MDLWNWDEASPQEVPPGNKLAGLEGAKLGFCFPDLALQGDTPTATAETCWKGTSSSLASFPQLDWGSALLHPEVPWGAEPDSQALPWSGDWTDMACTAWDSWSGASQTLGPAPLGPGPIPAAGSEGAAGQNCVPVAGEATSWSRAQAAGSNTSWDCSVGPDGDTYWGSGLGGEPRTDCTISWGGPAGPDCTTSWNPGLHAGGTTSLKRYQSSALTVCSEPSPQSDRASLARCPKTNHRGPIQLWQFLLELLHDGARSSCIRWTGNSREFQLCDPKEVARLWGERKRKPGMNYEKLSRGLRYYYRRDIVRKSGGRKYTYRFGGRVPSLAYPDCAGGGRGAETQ
# In short: as §1
# [17] = molecular target: T11, ELF3 (Homo sapiens, UniProt P78545 1-371); settings: protein: recombinant; tags: N-terminal GST; dsDNA, one strand shown
# T11 sequence: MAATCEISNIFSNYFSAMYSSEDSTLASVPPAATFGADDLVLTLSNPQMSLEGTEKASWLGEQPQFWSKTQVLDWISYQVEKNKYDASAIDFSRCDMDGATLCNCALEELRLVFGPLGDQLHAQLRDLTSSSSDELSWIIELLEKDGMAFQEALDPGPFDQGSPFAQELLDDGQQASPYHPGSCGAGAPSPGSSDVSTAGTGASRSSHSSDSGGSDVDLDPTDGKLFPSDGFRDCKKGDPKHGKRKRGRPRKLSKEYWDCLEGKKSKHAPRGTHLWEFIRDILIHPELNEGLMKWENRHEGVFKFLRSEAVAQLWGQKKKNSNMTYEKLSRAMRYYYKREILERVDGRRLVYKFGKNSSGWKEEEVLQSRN
# In short: as §1
# [18] = molecular target: CRX (Homo sapiens, UniProt O43186 1-299); settings: protein: recombinant; tags: N-terminal GST; dsDNA, one strand shown
# In short: as §1
# [19] = molecular target: ETV1 (Homo sapiens, UniProt P50549 1-477); settings: protein: recombinant; tags: N-terminal GST; dsDNA, one strand shown
# In short: as §1
# Chain of ELF4 (Q99607 whole entry): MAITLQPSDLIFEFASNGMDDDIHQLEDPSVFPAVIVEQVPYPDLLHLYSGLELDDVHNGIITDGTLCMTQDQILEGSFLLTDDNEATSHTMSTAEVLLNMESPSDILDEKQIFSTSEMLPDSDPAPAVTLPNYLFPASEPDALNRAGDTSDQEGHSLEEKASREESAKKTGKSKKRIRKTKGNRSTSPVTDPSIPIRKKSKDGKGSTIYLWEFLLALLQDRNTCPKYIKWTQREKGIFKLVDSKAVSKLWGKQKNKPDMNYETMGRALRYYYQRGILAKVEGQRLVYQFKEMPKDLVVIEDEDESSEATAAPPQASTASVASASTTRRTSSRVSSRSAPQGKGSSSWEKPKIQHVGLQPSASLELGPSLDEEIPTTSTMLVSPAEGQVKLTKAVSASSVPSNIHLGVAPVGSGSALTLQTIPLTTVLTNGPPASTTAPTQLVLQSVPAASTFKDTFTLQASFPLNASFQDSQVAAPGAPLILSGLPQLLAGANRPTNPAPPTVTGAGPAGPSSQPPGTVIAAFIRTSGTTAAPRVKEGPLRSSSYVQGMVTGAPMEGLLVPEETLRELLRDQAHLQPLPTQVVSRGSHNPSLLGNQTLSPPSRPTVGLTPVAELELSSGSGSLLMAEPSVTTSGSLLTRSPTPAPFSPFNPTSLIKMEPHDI
# Chain of SPIB (Q01892 whole entry): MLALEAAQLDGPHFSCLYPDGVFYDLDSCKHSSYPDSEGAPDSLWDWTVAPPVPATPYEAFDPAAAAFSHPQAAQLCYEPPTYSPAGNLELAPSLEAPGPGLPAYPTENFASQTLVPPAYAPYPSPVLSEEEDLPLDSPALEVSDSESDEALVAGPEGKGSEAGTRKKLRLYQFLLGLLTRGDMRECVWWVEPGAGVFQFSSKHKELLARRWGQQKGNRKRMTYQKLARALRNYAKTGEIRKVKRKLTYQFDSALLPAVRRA
# Chain of CRX (O43186 whole entry): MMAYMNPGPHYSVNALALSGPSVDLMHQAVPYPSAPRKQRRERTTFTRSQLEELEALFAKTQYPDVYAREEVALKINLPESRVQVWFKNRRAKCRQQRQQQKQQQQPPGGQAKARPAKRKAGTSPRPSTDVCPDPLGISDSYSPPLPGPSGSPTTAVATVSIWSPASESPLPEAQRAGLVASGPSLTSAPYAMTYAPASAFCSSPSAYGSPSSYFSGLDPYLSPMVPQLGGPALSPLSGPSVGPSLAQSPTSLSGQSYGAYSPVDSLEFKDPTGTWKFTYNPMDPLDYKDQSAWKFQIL
# Chain of ETV5 (P41161 whole entry): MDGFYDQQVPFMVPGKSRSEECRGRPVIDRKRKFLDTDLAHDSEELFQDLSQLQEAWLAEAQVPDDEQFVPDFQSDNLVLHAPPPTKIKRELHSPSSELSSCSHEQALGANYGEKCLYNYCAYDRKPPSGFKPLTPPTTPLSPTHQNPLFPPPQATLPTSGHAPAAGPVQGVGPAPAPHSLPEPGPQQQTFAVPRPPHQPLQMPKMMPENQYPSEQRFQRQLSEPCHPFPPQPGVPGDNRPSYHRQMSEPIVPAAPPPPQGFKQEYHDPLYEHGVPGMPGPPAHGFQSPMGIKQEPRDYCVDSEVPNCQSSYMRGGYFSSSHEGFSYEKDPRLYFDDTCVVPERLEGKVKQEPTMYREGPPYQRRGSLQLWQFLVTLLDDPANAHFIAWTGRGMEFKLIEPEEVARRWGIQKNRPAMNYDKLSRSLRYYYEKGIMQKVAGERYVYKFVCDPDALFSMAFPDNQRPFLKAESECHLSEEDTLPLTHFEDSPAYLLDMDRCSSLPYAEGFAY
# Chain of HSF1 (Q00613 whole entry): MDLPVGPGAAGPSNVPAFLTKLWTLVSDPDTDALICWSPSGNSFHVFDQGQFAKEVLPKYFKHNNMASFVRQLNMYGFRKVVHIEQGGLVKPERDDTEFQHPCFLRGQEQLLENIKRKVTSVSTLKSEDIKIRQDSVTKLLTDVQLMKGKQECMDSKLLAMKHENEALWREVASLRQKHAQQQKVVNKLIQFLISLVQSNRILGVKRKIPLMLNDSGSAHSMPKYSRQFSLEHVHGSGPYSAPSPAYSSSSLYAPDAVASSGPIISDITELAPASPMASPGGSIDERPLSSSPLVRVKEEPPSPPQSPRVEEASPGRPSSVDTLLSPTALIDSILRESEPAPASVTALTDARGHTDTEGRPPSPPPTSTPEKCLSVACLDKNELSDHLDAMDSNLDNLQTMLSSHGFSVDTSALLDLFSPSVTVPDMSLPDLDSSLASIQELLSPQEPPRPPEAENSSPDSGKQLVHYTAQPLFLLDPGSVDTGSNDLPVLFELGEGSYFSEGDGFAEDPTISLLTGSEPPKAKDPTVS
# Chain of ELF1 (P32519 whole entry): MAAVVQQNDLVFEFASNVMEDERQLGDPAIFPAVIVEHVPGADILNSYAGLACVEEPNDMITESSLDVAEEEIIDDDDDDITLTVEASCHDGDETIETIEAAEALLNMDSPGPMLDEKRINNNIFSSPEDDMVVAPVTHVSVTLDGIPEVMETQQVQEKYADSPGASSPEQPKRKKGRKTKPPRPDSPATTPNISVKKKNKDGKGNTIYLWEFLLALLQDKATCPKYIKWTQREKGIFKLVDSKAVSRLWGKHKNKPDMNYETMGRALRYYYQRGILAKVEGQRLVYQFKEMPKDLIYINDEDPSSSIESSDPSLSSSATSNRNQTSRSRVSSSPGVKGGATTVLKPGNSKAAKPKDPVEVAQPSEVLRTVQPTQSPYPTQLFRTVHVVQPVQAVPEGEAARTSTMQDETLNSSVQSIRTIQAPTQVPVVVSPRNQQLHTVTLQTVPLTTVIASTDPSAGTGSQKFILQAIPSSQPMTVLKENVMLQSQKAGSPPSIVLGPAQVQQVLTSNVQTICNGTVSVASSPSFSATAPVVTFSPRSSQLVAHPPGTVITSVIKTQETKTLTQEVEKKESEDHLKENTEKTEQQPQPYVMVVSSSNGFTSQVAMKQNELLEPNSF
# Chain of ETV1 (P50549 whole entry): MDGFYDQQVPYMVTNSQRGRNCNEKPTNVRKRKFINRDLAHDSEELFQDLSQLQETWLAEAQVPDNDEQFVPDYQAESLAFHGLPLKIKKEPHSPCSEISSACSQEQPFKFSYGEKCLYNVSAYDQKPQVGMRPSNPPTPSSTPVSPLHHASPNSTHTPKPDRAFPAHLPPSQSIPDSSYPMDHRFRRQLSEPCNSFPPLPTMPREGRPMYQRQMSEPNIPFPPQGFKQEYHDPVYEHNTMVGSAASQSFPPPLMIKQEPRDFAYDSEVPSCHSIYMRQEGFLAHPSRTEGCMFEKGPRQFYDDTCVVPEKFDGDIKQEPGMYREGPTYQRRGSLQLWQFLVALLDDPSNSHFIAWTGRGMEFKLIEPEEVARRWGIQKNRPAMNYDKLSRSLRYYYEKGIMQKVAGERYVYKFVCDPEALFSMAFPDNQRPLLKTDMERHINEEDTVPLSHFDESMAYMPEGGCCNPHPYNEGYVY
sequence,measurement,setting,value
TCTGAA,binding signal,[1],"1.11 fold enrichment (6-mer frequency, TF over GST control)"
same,binding signal,[2],"1.22 fold enrichment (6-mer frequency, TF over GST control)"
same,binding signal,[3],"1.13 fold enrichment (6-mer frequency, TF over GST control)"
same,binding signal,[4],"1.15 fold enrichment (6-mer frequency, TF over GST control)"
same,binding signal,[5],"1.18 fold enrichment (6-mer frequency, TF over GST control)"
same,binding signal,[6],"1.18 fold enrichment (6-mer frequency, TF over GST control)"
same,binding signal,[7],"1.18 fold enrichment (6-mer frequency, TF over GST control)"
same,binding signal,[8],"1.26 fold enrichment (6-mer frequency, TF over GST control)"
same,binding signal,[9],"1.17 fold enrichment (6-mer frequency, TF over GST control)"
same,binding signal,[10],"1.21 fold enrichment (6-mer frequency, TF over GST control)"
same,binding signal,[11],"1.09 fold enrichment (6-mer frequency, TF over GST control)"
same,binding signal,[12],"1.23 fold enrichment (6-mer frequency, TF over GST control)"
same,binding signal,[13],"1.2 fold enrichment (6-mer frequency, TF over GST control)"
same,binding signal,[14],"1.2 fold enrichment (6-mer frequency, TF over GST control)"
same,binding signal,[15],"1.14 fold enrichment (6-mer frequency, TF over GST control)"
same,binding signal,[16],"1.17 fold enrichment (6-mer frequency, TF over GST control)"
same,binding signal,[17],"1.18 fold enrichment (6-mer frequency, TF over GST control)"
same,binding signal,[18],"1.21 fold enrichment (6-mer frequency, TF over GST control)"
same,binding signal,[19],"1.21 fold enrichment (6-mer frequency, TF over GST control)"
